For 36 compounds, growth results are on record in PubChem BioAssay (NCI).

About 83,000 compounds went through this panel and 20% of them were active in at least one assay; those are over-represented in the sample as a whole.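 Method: cells in 96-well plates; compound added at one concentration; 48 h incubation; percent growth measured; values under 10 scored active.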 A number with no mark means an inactive call. Calls of active or inactive are those of the source.

This assay relates to A498 renal. Nature of the assay: NCI-60 one-dose screen, 48 h (100 = growth as untreated, 0 = no growth, -100 = all killed). The note with it: 10 µM unless noted.
For the compound `COc1ccccc1Cn1cc2c(c1)-c1oncc1CC2`, the growth was 29.2%.
On to `CC1=NN(c2cccc(Cl)c2)C(=O)/C1=C\c1cn(-c2nc(N3CCOCC3)nc(N3CCOCC3)n2)c2ccccc12`, for which the growth was 116%.
`NC(=O)c1c(Nc2ccccc2)nn2cc(-c3nc4ccccc4s3)c(N)nc12`: the growth is 92.5%.
With `O=C(N/N=C/c1coc2ccccc2c1=O)c1cc2oc(-c3ccccc3)cc2[nH]1`, the growth is 101%.
With `CCCCCCCCCC[N+](C)(C)C`, the growth is 32.9%.
The figure for `CCCCCCC(=O)C(C)C` is 115%; for `CCCC(=O)NNc1[nH]c(-c2ccc(OC)cc2)cc1C(=O)OCC` it is 95.8%.
In the case of `O=C1c2cc([N+](=O)[O-])ccc2-c2cc(Cl)c(NC(=O)C(F)(F)F)cc21`, the growth is 101%.
Next, `N=C(c1ccccc1)N(Cc1ccccc1)Cc1ccccc1`: 96%; `CSCc1ncc(-c2ccc(C(F)(F)F)cc2)c(NC2CCCCCC2)n1`: 60.8% [25 µM].
As for `O=C(Nc1cccc(Cn2c(=O)[nH]c3ccc(Oc4ncccn4)cc3c2=O)c1)c1ccc(Cl)cc1`, the growth was 53.4%.
On to `CC[C@H](Nc1ncnc2nc[nH]c12)c1nc2cccc(NCc3ccc(C(=O)NO)o3)c2c(=O)n1-c1ccccc1`, for which the growth is 97%.
With `CCCCCCCCCC[N+](C)(C)N`, the growth was 105%.
The figure for `C=C(C)C(C(=O)OCC)(C(=O)OCC)C(C)C` is 110%.
Turning to `COc1ccc(NC(=O)/C=C(C)/C=C/C=C(C)/C=C/C2=C(C)CCCC2(C)C)cc1`, the growth was 91.1%.
Next, `CCCCCCCCc1ccc(OCCOCC[N+](C)(C)CC)cc1` (tested in a mixture with another compound): 73.8%; `COc1cc2c(cc1OC)C(Cc1cc(OC)c(OC)cc1[N+](=O)[O-])=NCC2`: 56.4%.
Take `O=C1CCNC1`: the growth was 94.9%.
`COc1ccc(-c2nnc(SCC(=O)Nc3ccc(C(=O)/C=C/c4cc(OC)c(OC)c(OC)c4)cc3)n2-c2ccccc2)cc1OC`: the growth was -69.7% [100 µM] (active).
As for `O=S(=O)(O)c1ccc2c(c1)Sc1cc(S(=O)(=O)O)ccc1O2`, the growth is 96.6%.
The figure for `Cc1ccc(S(=O)(=O)Nc2cccc(Cn3c(=O)[nH]c4ccc(Oc5ncccn5)cc4c3=O)c2)cc1` is 77.8%; for `CCCCCCCCCCC(C[N+](C)(C)C/C=C/c1ccccc1)C(O)c1ccccc1` (stereo unspecified) it is 59%.
Regarding `COc1ccc(/C=C2\CCCC3=C2N=C2SC=NN2C3c2ccc(OC)c(OC)c2)cc1OC` (stereo unspecified), the growth was 42.8%.
For `COc1cc(CCNc2cnc3cc(N)cc(N)c3n2)cc(OC)c1`, the growth was 107%.
The figure for `O=C(CCl)c1ccc2c(c1)CCCC2` is 101%.
`Cc1ccc(C(=O)Nc2ccc(CN3CCN(C)CC3)c(C(F)(F)F)c2)cc1C#Cc1cnc(N)c2ccc(F)cc12`: the growth was -69.9% (active).
Consider `Cc1ccc(C(=O)Nc2ccc(CN3CCN(C)CC3)c(C(F)(F)F)c2)cc1C#Cc1cncc2ncccc12`, for which the growth is -95.5% (active).
As for `O=C(Nc1ccc(-n2cc(-c3ccncc3)c(-c3ccc(Cl)c(O)c3)n2)cc1)c1cc(C(F)(F)F)cc(C(F)(F)F)c1`, the growth was 87.7%.
Consider `CCCCCCCCCC(C)NC(=O)CCl` (stereo unspecified), for which the growth is 91.3%.
Turning to `COc1ccc(C(=O)CN2C(=O)NC(c3ccccc3)(c3ccccc3)C2=O)cc1`, the growth is 70.5%.
The figure for `CCCCCCCCC(=O)Nc1ccc(O)cc1` is 102%; for `COc1ccc(-c2nc(SCC(C)C)nc(Nc3ccccc3)c2C#N)cc1` it is 75.2%.
Next, `N#Cc1ccc(NC2c3ccccc3CC2O)cc1` (stereo unspecified): 115%.
As for `CCOC(=O)c1ccc2n1CCCc1cnc(NC(C)=O)nc1-2`, the growth was 74.3%.
For `COc1ccc2c(N)ncc(C#Cc3cc(C(=O)Nc4ccc(CN5CCN(C)CC5)c(C(F)(F)F)c4)cnc3C)c2c1`, the growth is 15.4%.
Consider `CCCCCCCCCCCC(=O)OC(C)C(=O)Nc1ccccc1` (stereo unspecified), for which the growth is 103%.
